The record followed here is PubChem BioAssay.

A short description of experiment [1]: rapamycin-like changes in RPL19A-GFP expression – cell-based, S. cerevisiae, multiplex flow cytometry, primary screen (AID 1862; in the data active = percent of DMSO control GFP below about 86%;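 also: lower values mimic rapamycin by blocking the RPL19A rise seen in DMSO cells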). The conditions noted are these: S. cerevisiae RPL19A-GFP strain, flow cytometry fluorescence, 3 h; at 10 µM; stronger effect = lower value.
Experiment [2] in a line: TOR pathway GLN3 branch reporter MEP2-GFP changes – S. cerevisiae, multiplex flow cytometry, primary screen (AID 1867;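 active = GFP response, as percent of the DMSO control, above the screen-wide mean plus 3 SD, about 139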;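 also: median GFP channel fluorescence of barcode-gated MEP2-GFP cells measured by flow cytometry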). As to conditions: S. cerevisiae MEP2-GFP strain, 3 h, at 10 µM, stronger effect = higher value, 100% means same as DMSO wells.
Experiment [3] in a line: TOR pathway RTG branch CIT2 reporter changes – S. cerevisiae, GFP fusion, multiplex flow cytometry, primary screen (AID 1870).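 Also: barcoded CIT2-GFP strain pooled with four other GFP strains with rapamycin as positive control; median GFP fluorescence per well over plate mean of DMSO wells so 100% = DMSO.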 As to conditions: S. cerevisiae CIT2-GFP expression, 3 h, at 10 µM, stronger effect = higher value.
A short description of experiment [4]: TOR pathway LAP4-GFP level changes – S. cerevisiae, multiplex flow cytometry, primary screen (AID 1873;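 active = GFP signal, as percent of the solvent control, above the screen mean plus 3 SD, about 149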). As to conditions: S. cerevisiae LAP4-GFP expression, 3 h, at 10 µM, stronger effect = higher value.
A short description of experiment [5]: yeast AGP1-GFP level changes, GLN3 branch – cell-based, multiplex flow cytometry, S. cerevisiae, primary screen (AID 1887;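 active = GFP signal above the screen-wide mean plus 3 SD, that is over about 124.5% of the solvent control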;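 also: AGP1-GFP fusion strain of S. cerevisiae within a five-strain barcoded multiplex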). As to conditions: 3 h, at 10 µM, stronger effect = higher value. On the technique in general: In flow cytometry, cells or beads pass a laser one at a time.
Experiment [6] is described as follows: reduced mouse 2C T cell binding to pMHC/ICAM-1 vesicles – MLPCN validation set, flow cytometry, LFA-1/ICAM-1 modulator project, pilot screen (AID 2523;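 active = response below a set limit, under 55% cells CD8-positive and vesicle-bound, and CD8 cells' 90th-percentile brightness under 279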;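 as to vesicle binding response: mean PE anti-B7-1 fluorescence of CD8+ cells relative to row control; 100% = QL9-loaded vesicles with DMSO vehicle in the same plate row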). The conditions noted are these: 2C mouse CD8+ T cells, at 7 µM, stronger effect = lower value; double positive events: measured here: CD8+/vesicle+ event percentage.
The target in experiment [7] is Integrin beta-1 (Homo sapiens) + Integrin alpha-4 (Homo sapiens) (UniProt P13612+P05556). As to the kind of experiment: alpha4beta1 integrin LIBS antibody binding reduction – U937 cells, HUTS-21 mAb, flow cytometry, validation set, VLA-4 allosteric modulator project, pilot screen (AID 2674;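 active = inhibition above 50%, about 3 SD of the validation set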;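 also: antibody binding induced by the VLA-4 ligand LDV present at three times its Kd; 0% = LDV ligand with antibody and no compound and 100% = antibody without LDV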). As to conditions: HUTS-21 LIBS mAb binding, at 6.7 µM, stronger effect = higher value, binding induced by LDV ligand.

Experiment [8] in a line: calorie-restriction mimetic ROS inhibitors, yeast – validation compound set, pilot screen (AID 2706;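 active = superoxide response below 65% of plate, a cut near 3 SD across the whole screen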;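 also: yeast exposed to compound for one week at 30 degrees C before staining; 100% = mean of all compound wells on the same plate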). The conditions noted are these: S. cerevisiae aging, superoxide DHE fluorescence; at 10 µM; stronger effect = lower value.
The target in experiment [9] is Beta-adrenergic receptor kinase 1 (Homo sapiens) (UniProt P25098). As to the kind of experiment: GRK2 binders displacing RNA aptamer, biochemical, validation, human GRK2, bead flow cytometry (AID 488806;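 active = aptamer binding inhibition above 30%, about 3 SD of noise from non-fluorescent compounds; inactive = inhibition at or below 30%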). The conditions noted are these: bead-bound GRK2, FAM-aptamer displacement, at 10 µM, stronger effect = higher value.
Experiment [10] addresses Beta-2 adrenergic receptor (Homo sapiens) (UniProt P07550). The experiment can be described thus: agonist-induced loss of surface beta2AR – cell-based, FAP fluorogen, flow cytometry, validation set, pilot screen (AID 504459;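 active = percent response above 42, roughly 3 SD of non-fluorescent test compounds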;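 also: agonist-driven loss of surface beta2AR via internalization measured by FAP dye flow cytometry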). As to conditions: Am2.2-beta2AR cells, at 10 µM, stronger effect = higher value.
In experiment [11] the target is AP-2 complex subunit beta (Homo sapiens) (UniProt P63010). As to the kind of experiment: beta-arrestin/AP2 interaction blockers – biochemical, validation set, GST-AP2 beads, flow cytometry, pilot screen (AID 504541;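 active = inhibition above 54%, about 3 SD of non-fluorescent compounds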;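 also: AP2 carries R879A mutation and is captured from E. coli lysate; bead-bound FITC arrestin peptide fluorescence measuring arrestin peptide binding to AP2; 0% = DMSO wells and 100% = excess unlabeled arrestin peptide control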). As to conditions: FITC arrestin peptide, at 10 µM, stronger effect = higher value, AP2 beta2 appendage fragment, R879A mutant.
Experiment [12] can be described thus: cytosolic pH regulators acting via V-ATPase – S. cerevisiae, pHLuorin, HTS validation (AID 504600; in the data active = response above about 15%;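 also: plate controls were DMSO for no effect and reference compound for full effect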). The conditions noted are these: V-ATPase proton transport, at 10 µM, stronger effect = higher value.
For experiment [13], the system named is anti-desmoglein-3 scFv antibody binding to human DSG3. As to the kind of experiment: blockers of pathogenic pemphigus antibody–desmoglein-3 binding – biochemical, validation compound set, bead-based, flow cytometry, pilot screen (AID 588368;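 active = binding below the plate cutoff, the plate median minus 3 SD, with a reading above zero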;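 also: signal is the median channel fluorescence of bead-bound GFP antibody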). The conditions noted are these: Protein G beads, DSG3-Fc, scFv-GFP binding, at 10 µM, stronger effect = lower value.
Experiment [14] in a line: Nile Red efflux blockade in pump-expressing yeast – validation compound set, multiplex, phenotypic, pilot screen (AID 588506;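 active = efflux inhibition above 0.42, the validation set average plus 4 SD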;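 also: Nile Red retained in cells so higher fluorescence means more efflux inhibition; 0 = negative control wells and 1 = enniatin B 25 µM full block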). As to conditions: S. cerevisiae pump-expressing triplex, Nile Red efflux flow cytometry; at 10 µM; stronger effect = higher value; the pumps come from Candida albicans.
Experiment [15] has as its target ATP-binding cassette sub-family B member 6 (Homo sapiens) (UniProt Q9NP58). As to the kind of experiment: blockers of ABCB6-driven porphyrin uptake – K562-ABCB6 cells, flow cytometry, validation set, pilot screen (AID 588550;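 active = inhibition above the screen-wide mean plus 3 SD, about 51%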;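 also: 0% = DMSO wells and 100% = benzethonium chloride 70 µM positive control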). The conditions noted are these: K562-ABCB6 porphyrin accumulation, 1 h, at 10 µM, stronger effect = higher value.
Experiment [16] is described as follows: AML differentiation inducers, ER-HoxA9 marrow cells – cell-based, GFP/MAC1 double positive, flow cytometry, validation set, primary screen (AID 588685;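 active = differentiation response of at least 50%, scaled between solvent and reference control, from cells with both markers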;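 also: compound exposure lasts four days before antibody staining and flow analysis; 0% = DMSO wells and 100% = 5 µM fulvestrant positive control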). The conditions noted are these: stronger effect = higher value, normalized: vehicle 0, fulvestrant 100.

Inconclusive results are not listed. The source made the active and inactive calls.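 The calls were made as follows, unless noted: active = percent response above a set limit, the screen-wide mean plus 3 SD (cut at about 130% in these data); inactive = the rest.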

AP-2 complex subunit beta (Homo sapiens), sequence (P63010 whole entry, looked up, the tested form may be a part, one chain of several): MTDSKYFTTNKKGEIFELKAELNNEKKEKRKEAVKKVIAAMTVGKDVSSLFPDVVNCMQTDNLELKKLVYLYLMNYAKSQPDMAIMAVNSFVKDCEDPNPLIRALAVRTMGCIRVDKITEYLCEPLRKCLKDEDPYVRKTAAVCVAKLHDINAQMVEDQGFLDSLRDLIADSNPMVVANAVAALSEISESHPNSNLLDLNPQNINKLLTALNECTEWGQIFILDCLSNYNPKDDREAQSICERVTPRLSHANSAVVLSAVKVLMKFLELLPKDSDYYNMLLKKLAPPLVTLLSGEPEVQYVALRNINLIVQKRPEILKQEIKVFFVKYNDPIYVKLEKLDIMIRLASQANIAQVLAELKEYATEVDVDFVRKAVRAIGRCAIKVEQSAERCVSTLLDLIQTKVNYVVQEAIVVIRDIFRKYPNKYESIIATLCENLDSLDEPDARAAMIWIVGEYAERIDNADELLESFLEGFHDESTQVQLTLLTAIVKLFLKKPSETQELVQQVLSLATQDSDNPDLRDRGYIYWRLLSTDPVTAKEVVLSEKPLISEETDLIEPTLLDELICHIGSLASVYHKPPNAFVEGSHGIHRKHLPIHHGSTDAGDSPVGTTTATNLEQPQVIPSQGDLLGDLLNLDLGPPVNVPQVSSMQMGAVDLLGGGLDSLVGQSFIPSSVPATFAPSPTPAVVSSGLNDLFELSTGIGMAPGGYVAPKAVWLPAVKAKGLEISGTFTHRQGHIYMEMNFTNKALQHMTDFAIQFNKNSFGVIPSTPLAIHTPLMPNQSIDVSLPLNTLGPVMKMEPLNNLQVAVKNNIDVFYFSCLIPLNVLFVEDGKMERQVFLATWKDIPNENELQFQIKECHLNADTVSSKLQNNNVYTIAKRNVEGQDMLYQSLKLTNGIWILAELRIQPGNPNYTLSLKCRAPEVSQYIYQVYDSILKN
Integrin beta-1 (Homo sapiens) + Integrin alpha-4 (Homo sapiens), sequence (P05556 whole entry, looked up): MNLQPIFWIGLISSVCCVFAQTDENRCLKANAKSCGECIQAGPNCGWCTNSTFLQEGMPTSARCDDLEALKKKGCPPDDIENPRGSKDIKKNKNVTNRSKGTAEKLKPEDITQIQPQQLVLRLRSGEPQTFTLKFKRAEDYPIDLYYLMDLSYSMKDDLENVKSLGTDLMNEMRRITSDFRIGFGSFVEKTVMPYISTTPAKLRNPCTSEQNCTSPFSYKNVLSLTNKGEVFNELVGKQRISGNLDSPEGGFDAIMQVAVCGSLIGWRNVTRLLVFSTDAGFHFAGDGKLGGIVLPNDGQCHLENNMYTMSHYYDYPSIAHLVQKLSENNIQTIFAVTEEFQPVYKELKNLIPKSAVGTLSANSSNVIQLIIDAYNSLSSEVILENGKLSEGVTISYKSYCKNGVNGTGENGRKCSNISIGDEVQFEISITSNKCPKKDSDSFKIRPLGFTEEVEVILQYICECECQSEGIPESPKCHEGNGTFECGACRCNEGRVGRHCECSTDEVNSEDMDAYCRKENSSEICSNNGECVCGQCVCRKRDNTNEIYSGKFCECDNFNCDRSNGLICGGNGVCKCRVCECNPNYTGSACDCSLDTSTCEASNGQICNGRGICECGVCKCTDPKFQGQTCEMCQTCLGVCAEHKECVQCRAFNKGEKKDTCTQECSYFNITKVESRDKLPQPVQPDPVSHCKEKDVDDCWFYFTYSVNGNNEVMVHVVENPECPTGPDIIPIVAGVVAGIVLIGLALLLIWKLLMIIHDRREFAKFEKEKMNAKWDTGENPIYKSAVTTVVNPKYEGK
Integrin beta-1 (Homo sapiens) + Integrin alpha-4 (Homo sapiens), sequence (P13612 whole entry, looked up): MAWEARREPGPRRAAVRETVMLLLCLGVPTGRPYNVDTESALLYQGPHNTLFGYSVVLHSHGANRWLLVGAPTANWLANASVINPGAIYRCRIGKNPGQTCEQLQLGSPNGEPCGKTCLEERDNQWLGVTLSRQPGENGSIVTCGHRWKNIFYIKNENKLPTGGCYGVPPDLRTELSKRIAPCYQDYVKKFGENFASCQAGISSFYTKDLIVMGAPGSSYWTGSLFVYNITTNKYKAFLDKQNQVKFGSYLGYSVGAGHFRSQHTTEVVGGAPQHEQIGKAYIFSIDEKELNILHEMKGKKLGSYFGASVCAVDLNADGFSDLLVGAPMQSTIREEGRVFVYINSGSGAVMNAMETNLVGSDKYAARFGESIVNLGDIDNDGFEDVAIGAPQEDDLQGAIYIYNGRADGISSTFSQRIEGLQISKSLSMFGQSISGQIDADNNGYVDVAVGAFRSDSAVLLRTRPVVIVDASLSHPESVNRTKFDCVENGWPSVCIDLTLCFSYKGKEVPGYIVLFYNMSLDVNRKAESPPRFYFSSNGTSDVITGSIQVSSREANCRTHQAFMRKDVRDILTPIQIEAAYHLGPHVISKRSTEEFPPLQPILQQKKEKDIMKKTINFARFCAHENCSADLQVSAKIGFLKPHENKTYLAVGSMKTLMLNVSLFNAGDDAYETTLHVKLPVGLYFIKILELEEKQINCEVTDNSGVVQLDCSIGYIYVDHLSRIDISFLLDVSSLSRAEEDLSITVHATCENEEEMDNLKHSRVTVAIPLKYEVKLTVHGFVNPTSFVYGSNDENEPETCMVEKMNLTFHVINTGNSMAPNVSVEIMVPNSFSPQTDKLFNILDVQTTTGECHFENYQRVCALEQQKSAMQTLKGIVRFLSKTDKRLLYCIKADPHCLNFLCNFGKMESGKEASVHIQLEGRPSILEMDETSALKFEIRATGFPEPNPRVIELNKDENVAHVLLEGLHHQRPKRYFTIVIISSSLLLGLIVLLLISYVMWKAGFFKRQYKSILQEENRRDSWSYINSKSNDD
ATP-binding cassette sub-family B member 6 (Homo sapiens), sequence (Q9NP58 whole entry, looked up): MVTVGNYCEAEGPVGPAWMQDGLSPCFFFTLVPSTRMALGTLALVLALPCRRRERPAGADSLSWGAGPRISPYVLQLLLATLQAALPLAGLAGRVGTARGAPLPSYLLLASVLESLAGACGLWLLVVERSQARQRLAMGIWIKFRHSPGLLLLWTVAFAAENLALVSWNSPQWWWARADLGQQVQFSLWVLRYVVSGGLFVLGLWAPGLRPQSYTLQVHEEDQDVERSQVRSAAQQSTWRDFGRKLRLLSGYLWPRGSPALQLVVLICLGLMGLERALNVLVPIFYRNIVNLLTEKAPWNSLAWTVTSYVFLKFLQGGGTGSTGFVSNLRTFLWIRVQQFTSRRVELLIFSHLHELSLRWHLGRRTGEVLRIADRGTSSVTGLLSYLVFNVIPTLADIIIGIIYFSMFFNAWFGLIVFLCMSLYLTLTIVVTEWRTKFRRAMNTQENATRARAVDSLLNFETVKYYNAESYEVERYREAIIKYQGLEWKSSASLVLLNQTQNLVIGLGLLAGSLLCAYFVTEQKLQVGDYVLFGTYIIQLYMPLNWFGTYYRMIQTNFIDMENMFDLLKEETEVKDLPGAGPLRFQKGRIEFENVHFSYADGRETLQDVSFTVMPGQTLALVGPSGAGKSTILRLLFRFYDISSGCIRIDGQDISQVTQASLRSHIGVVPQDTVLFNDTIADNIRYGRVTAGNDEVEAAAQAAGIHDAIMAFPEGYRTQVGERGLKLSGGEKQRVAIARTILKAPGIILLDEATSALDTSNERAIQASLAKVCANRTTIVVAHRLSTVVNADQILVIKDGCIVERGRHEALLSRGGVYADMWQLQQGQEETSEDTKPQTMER
Beta-2 adrenergic receptor (Homo sapiens), sequence (P07550 whole entry, looked up): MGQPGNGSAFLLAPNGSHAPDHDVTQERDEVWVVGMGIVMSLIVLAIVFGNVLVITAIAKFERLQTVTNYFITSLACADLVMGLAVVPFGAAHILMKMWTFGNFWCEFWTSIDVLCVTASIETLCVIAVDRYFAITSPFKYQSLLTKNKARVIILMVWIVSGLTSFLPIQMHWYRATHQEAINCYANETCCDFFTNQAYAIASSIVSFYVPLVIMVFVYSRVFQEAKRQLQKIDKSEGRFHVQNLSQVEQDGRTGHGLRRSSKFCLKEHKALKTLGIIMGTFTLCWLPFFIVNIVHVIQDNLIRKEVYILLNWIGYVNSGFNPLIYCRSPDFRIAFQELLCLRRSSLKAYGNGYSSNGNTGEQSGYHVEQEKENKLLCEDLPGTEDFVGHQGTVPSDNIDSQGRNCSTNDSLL
Beta-adrenergic receptor kinase 1 (Homo sapiens), sequence (P25098 whole entry, looked up): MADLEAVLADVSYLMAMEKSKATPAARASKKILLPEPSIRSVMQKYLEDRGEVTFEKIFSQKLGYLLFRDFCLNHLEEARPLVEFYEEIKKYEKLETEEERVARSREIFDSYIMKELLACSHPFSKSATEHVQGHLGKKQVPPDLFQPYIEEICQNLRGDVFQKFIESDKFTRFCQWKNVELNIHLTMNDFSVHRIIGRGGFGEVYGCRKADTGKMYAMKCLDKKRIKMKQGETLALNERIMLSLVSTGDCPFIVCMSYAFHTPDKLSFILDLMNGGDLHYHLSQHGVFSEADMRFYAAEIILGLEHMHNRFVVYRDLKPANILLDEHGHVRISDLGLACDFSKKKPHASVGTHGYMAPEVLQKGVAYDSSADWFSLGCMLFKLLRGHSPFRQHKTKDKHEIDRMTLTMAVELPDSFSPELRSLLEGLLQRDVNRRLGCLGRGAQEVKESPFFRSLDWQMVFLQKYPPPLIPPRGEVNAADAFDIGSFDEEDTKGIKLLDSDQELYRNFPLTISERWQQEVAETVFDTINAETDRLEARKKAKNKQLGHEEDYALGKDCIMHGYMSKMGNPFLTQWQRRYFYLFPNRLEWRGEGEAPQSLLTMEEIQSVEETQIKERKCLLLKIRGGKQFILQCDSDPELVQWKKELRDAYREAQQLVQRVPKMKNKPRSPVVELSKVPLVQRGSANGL

What is called inhibition is the change of the read-out against control, counted positive when it falls. With `CC(C(=O)O)c1ccc(-c2ccccc2)c(F)c1` (stereo not given), in [1], the percent of DMSO control GFP was 94.8% (inactive). For the same compound, the GFP response vs DMSO in experiment [2] was 104% (inactive); in [4], 128% (inactive). Also, the percent response of DMSO control in experiment [3] was 76.8% (inactive). For the same compound, in experiment [5], the GFP response, % of DMSO is 84.8% (inactive). This compound came in with a double positive events in experiment [6] of 66.4%. For the same compound, the vesicle binding response in experiment [6] was 1320% (inactive). Also, the inhibition in experiment [7] is 1.62% (inactive); in [11] it was -9.46% (inactive); in [15], 1% (inactive). For the same compound, the superoxide response (% of plate) in experiment [8] was 106% (inactive). In experiment [9], the aptamer binding inhibition was -1% (inactive). In addition, the response is -7.02% (inactive) in experiment [10] and -1.04% (inactive) in experiment [12]. Moreover, the binding (% of control) in [13] was 103% (inactive). Moreover, the efflux inhibition (fraction of control) in experiment [14] was 0.05 (inactive). In addition, in experiment [16], the differentiation response is 0.24% (inactive).
With `CC1(C)S[C@@H]2[C@H](NC(=O)Cc3ccccc3)C(=O)N2[C@H]1C(=O)O`, the percent of DMSO control GFP in experiment [1] was 105% (inactive). In addition, the GFP response vs DMSO in experiment [2] was 102% (inactive); in [4], 101% (inactive). In addition, the percent response of DMSO control in [3] was 98.3% (inactive). The GFP response, % of DMSO in [5] was 119% (inactive). The compound further gave a double positive events in experiment [6] of 66.2%. Moreover, the vesicle binding response in experiment [6] is 185% (inactive). Also, the inhibition in [7] was 15.1% (inactive); in experiment [11] it was 1.23% (inactive); in experiment [15] it was 10% (inactive). In addition, the superoxide response (% of plate) in experiment [8] was 92.1% (inactive). In experiment [9], the aptamer binding inhibition was 3% (inactive). Moreover, the response in [10] is -19.9% (inactive); in experiment [12] it was -1.26% (inactive). In addition, in experiment [13], the binding (% of control) was 99.7% (inactive). Moreover, the efflux inhibition (fraction of control) in [14] was 0.08 (inactive). In [16], the differentiation response was 2.89% (inactive).
In the case of `CC(N=C(NC#N)Nc1ccncc1)C(C)(C)C` (stereo not given), the percent of DMSO control GFP in experiment [1] was 102% (inactive). Further, the GFP response vs DMSO in [2] was 103% (inactive); in experiment [4], 99.1% (inactive). For the same compound, the percent response of DMSO control in experiment [3] was 103% (inactive). For the same compound, the GFP response, % of DMSO in experiment [5] is 100% (inactive). The compound further registered a double positive events in experiment [6] of 59.1%. For the same compound, in [6], the vesicle binding response was 97.4% (inactive). For the same compound, the figures for the inhibition in experiment [7], in experiment [11] and in [15] were 5.61% (inactive), 0.53% (inactive) and -10% (inactive), respectively. Moreover, the superoxide response (% of plate) in experiment [8] is 104% (inactive). In addition, in experiment [9], the aptamer binding inhibition is 3% (inactive). For the same compound, the results for the response in [10] and in experiment [12] were -2.47% (inactive) and -9.1% (inactive), respectively. In addition, the binding (% of control) in experiment [13] is 101% (inactive). For the same compound, in experiment [14], the efflux inhibition (fraction of control) is 0.09 (inactive). For the same compound, the differentiation response in experiment [16] was -1.65% (inactive).
Take `COc1ccc(-c2nc3c(=O)n(C)c(=O)[nH]c3n2CCc2ccccc2)cc1`: the percent of DMSO control GFP in experiment [1] was 111% (inactive). In addition, the GFP response vs DMSO in experiment [2] was 103% (inactive); in experiment [4], 93.1% (inactive). Further, the percent response of DMSO control in experiment [3] was 115% (inactive). Also, the GFP response, % of DMSO in experiment [5] was 104% (inactive). In [6], this compound yielded a double positive events of 64%. The vesicle binding response in [6] is 232% (inactive). Further, the values for the inhibition in [7], in experiment [11] and in experiment [15] were 13.2% (inactive), -0.08% (inactive) and 3% (inactive), respectively. Besides, the superoxide response (% of plate) in experiment [8] is 107% (inactive). Besides, the aptamer binding inhibition in [9] was 0% (inactive). The figures for the response in experiment [10] and in experiment [12] were 12.6% (inactive) and -6.09% (inactive), respectively. For the same compound, in experiment [13], the binding (% of control) was 99.3% (inactive). Also, the efflux inhibition (fraction of control) in experiment [14] is -0.13 (inactive). Moreover, the differentiation response in experiment [16] is -23.2% (inactive).
For the compound `CCOCCn1c(C(C)O)nc2ccccc21` (stereo not given), in experiment [1], the percent of DMSO control GFP was 105% (inactive). Further, the GFP response vs DMSO is 96.2% (inactive) in experiment [2] and 98% (inactive) in experiment [4]. Besides, in experiment [3], the percent response of DMSO control was 111% (inactive). Besides, in experiment [5], the GFP response, % of DMSO is 104% (inactive). The double positive events in experiment [6] turned out to be 62.6%. In addition, the vesicle binding response in experiment [6] was 278% (inactive). Further, the figures for the inhibition in [7], in experiment [11] and in experiment [15] were 20.3% (inactive), -8.14% (inactive) and -3% (inactive), respectively. Besides, the superoxide response (% of plate) in [8] was 89.7% (inactive). In experiment [9], the aptamer binding inhibition is 1% (inactive). Moreover, the response in [10] was -7.33% (inactive); in [12], 4.51% (inactive). Besides, the binding (% of control) in experiment [13] was 95.3% (inactive). The efflux inhibition (fraction of control) in experiment [14] was 0.02 (inactive). Besides, in experiment [16], the differentiation response was 7.09% (inactive).
